Data as given in PubChem BioAssay (NCI).
About 83,000 compounds went through this panel and 20% of them were active in at least one assay; those are over-represented in the sample as a whole.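 Treatment: one concentration, 48 hours, 96-well format. Scoring: percent growth, with anything below 10 considered active.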 Unmarked numbers belong to inactive results. Active and inactive are the calls of the source.

Test system: MDA-MB-468 breast
Experiment: NCI-60 one-dose screen, 48 h (100 = growth as untreated, 0 = no growth, -100 = all killed)
Settings: 10 µM unless noted

| Structure (SMILES) | growth |
| --- | --- |
| COc1cc(C2C(C#N)=C(c3c[nH]c4ccccc34)Nc3nc(N)[nH]c(=O)c32)cc(OC)c1OC (stereo unspecified) | 13.2% |
| NC(=N\N=C/c1ccc(O)cc1)/C(N)=N\N=C/c1ccc(O)cc1 | 103% |
| O=C1CSC(c2ccccc2)N1c1ccccc1 (stereo unspecified) | 90.6% |
| CCC(=O)Oc1ccc2ccccc2c1 | 96.8% |
| CC(C)(C)OC(=O)N1CCC(O)[C@@H](O[Si](c2ccccc2)(c2ccccc2)C(C)(C)C)[C@H]1/C=C/c1ccccc1 (stereo partly specified) | 15.2% |
| COc1cc2c(cc1O)CC[C@@H]1[C@@H]2CC[C@]2(C)[C@@H](NCCN(C)C)CC[C@@H]12 | -85.1% (active) |
| C#Cc1ccc(-n2c(/C=C/c3ccc(C(F)(F)F)cc3)nc3ncccc3c2=O)cc1 | -9.87% (active) |
| C#COc1cccc(Nc2c(C#N)cnc3ncc(NC(=O)CCl)cc23)c1 | 3.39% [6.25 µM] (active) |
| CC(C)(C)c1ccc(S(=O)(=O)N[C@H]2CC[C@H]3[C@@H]4CCc5cc(O)ccc5[C@H]4CC[C@]23C)cc1 | 57.8% |
| CCN(CC)CCNC(=O)n1cc(-c2ccncc2)c(-c2cc(Cl)cc(OC)c2)n1 | 80.5% |
| O=C1C=C(Nc2cccc(Br)c2)c2ccccc2C1=O | 90.2% |
| COc1ccc(O)c(-c2cc(-c3ccccc3)c(C#N)c(=O)[nH]2)c1 | 92.8% |
| CC1=NN(c2ccccc2)C(=O)/C1=C\N1CC(=O)NC1=S | 101% |
| CC(=O)OC(C(=O)c1ccccc1)c1ccccc1 (stereo unspecified) | 109% |
| O=C(c1ccccc1)N1N=C(c2ccc(-n3ccc(C(F)(F)F)n3)cc2)CC1c1ccc[nH]1 (stereo unspecified) | 86% |
| O=NN(Cc1cccnc1)C(=O)NC1CCCCC1 | 104% |

| Structure (SMILES) | growth |
| --- | --- |
| CC(=O)NNC(=S)/N=C\C(C(=O)c1ccccc1)=C(/O)c1ccccc1 | 114% |
| NC(=O)N1N=C(c2ccc(Cl)cc2)CC1c1cn(-c2ccccc2)nc1-c1ccc(Cl)cc1 (stereo unspecified) | 69.1% |
| C=C1c2c(C)nn(-c3ccc(N)cc3)c2N(C)C23CC1C1(C)c4c(C)nn(-c5ccc(N)cc5)c4N(C)C(C)(CC12)C3 (stereo unspecified) | 59.5% |
| Fc1ccc(-c2nn(-c3ccccc3)cc2-c2nc3ccccc3o2)cc1 | -21.2% (active) |
| CCOC(=O)C(Cc1ccccc1)(C(=O)OCC)C(Br)C(=O)c1ccccc1 (stereo unspecified) | -9.41% (active) |
| CN1C(=O)/C(=C/c2ccc(C(=O)Nc3ncc(Cc4cccc(C(F)(F)F)c4)s3)cc2)SC1=S | -2.76% (active) |
| CN1CC=C(c2cc(NC(=O)Nc3ccc(Oc4ccnc(NC(=O)C5CC5)c4)c(F)c3)cc(C(F)(F)F)c2)CC1 | -30.3% (active) |
| CCN(CC)c1ccc(/C=C\C(=O)c2ccc(NC(C)=O)cc2)cc1 | 10.7% |
| CC[C@@](C)(NC(=O)[C@H](C)NC(=O)CCNC(=O)C(C)(C)NC(=O)[C@H](C)NC(=O)[C@@H]1CCCN1C(=O)[C@@](C)(CC)NC(=O)[C@H](Cc1ccccc1)NC(=O)C1CCCN1C(=O)C(C)(C)NC(=O)C1CCCN1C(=O)C(C)(C)NC(C)=O)C(=O)NCCC(=O)N[C@@H](CC(C)C)C(=O)NC(C)(C)C(=O)NCCC(=O)N[C@@H](CC(C)C)C(=O)NC(C)(C)C(=O)NC(C)(C)C(=O)N[C@@H](CC(C)C)C(=O)NCCC(=O)NCO (stereo partly specified) | -91.9% (active) |
| COc1cc(/C=C2\C(=O)Nc3cc(C)c(O)cc32)cc(OC)c1OC | 29.3% |
| C/C=C/CSC(C)(C)C(=O)NC | 96.4% |
| O=C(c1c[nH]c2ccccc12)c1n[nH]c(=S)n1-c1ccc([N+](=O)[O-])cc1 | 106% |
| CCCCCCCCCCCCCCCCC(=O)O.CCCCCCCCCCCCCCCCCC(=O)O.CCCCCCCCCCCCCCCCCC(=O)O.CCCCCCCCCCCCCCCCCC(=O)O.CCCCCCCCCCCCCCCCCC(=O)O.CO[CH-]OC12COC1CC(O)C1(C)C(O)C(OC(C)O)C3=C(C)C(OC(=O)C(O)C([NH-])c4ccccc4)CC(O)(C(OC(=O)c4ccccc4)C21)C3(C)C.[Cu+].[Zn].[Zn].[Zn].[Zn].[Zn] (stereo unspecified) | -13.3% (active) |
| COc1ccc2c(c1)c(-c1nc(-c3c[nH]c4ncccc34)cs1)cn2CCNC(=O)OC(C)(C)C | 20% |
| O=c1cn[nH]c2ccc(Br)cc12 | 109% |
